From PubChem BioAssay (EPA / NIEHS)
More than one record can exist for a structure, and the calls need not agree. Calls of active or inactive are those of the source. How the source made its calls: active means hit-call score of the fitted dose curve at least 0.9, where 1 is the maximum; inactive means score below 0.9.

Columns and labels:
[1] = read-out: Interferon-gamma inducible Protein 10 (IP10), CXCL10 (gene 3627); test: BSK_hDFCGF_IP10: BioMAP Diversity Plus: hDFCGF Assay for Interferon-gamma inducible Protein 10 (IP10) Biomarker Activity (AID 2283053); conditions: primary human foreskin fibroblasts; actives raise or lower the signal
Summary of the method: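 IP-10 levels, quantified by ELISA, are taken from human foreskin fibroblast cultures 24 h after chemical treatment, with DMSO serving as negative control and baseline for bidirectional analysis.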

[2] = read-out: Urokinase-type plasminogen activator receptor (uPAR), PLAUR (gene 5329); test: BSK_CASM3C_uPAR: BioMAP Diversity Plus: CASM3C Assay for Urokinase-type plasminogen activator receptor (uPAR) Biomarker Activity (AID 2283054); conditions: primary human coronary artery smooth muscle cells; actives raise or lower the signal;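 further: cell-surface uPAR protein level quantified by ELISA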
[3] = read-out: Vascular cell adhesion molecule 1 (VCAM1), VCAM1 (gene 7412); test: BSK_CASM3C_VCAM1: BioMAP Diversity Plus: CASM3C Assay for Vascular cell adhesion molecule 1 (VCAM1) Biomarker Activity (AID 2283055); conditions: primary human coronary artery smooth muscle cells; actives raise or lower the signal;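 further: VCAM-1 protein level quantified by ELISA on the cells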
[4] = read-out: Collagen III, COL3A1 (gene 1281); test: BSK_hDFCGF_CollagenIII: BioMAP Diversity Plus: hDFCGF Assay for Collagen III Biomarker Activity (AID 2283056); conditions: primary human foreskin fibroblasts; actives raise or lower the signal
Summary of the method: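 Response relative to DMSO, fitted in both directions, reflects ELISA-measured collagen III in human primary skin fibroblasts 24 h after compound addition.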

[5] = read-out: Epidermal growth factor receptor (EGFR), EGFR (gene 1956); test: BSK_hDFCGF_EGFR: BioMAP Diversity Plus: hDFCGF Assay for Epidermal growth factor receptor (EGFR) Biomarker Activity (AID 2283057); conditions: primary human foreskin fibroblasts; actives raise or lower the signal
Summary of the method: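 Measured by ELISA: EGFR levels on primary human foreskin fibroblasts 24 h after chemical treatment, analysed relative to DMSO with bidirectional fitting.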

[6] = read-out: Interleukin-8 (IL8), CXCL8 (gene 3576); test: BSK_hDFCGF_IL8: BioMAP Diversity Plus: hDFCGF Assay for Interleukin-8 (IL8) Biomarker Activity (AID 2283058); conditions: primary human foreskin fibroblasts; actives raise or lower the signal
Summary of the method: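 Fibroblast monolayers (human foreskin, hDFCGF) received test chemical for 24 h before ELISA detection of IL-8; either increases or decreases relative to DMSO count as activity.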

[7] = BSK_hDFCGF_Proliferation: Cell Proliferation Assessment in the BioMAP Diversity Plus: hDFCGF Assay (AID 2283059); conditions: primary human foreskin fibroblasts;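 further: curves fitted for both rise and fall of signal versus DMSO baseline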
Summary of the method: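 Primary human foreskin fibroblasts, sub-confluent; […]; 10% TCA fix, 0.1% SRB stain, A560 total protein. Gain/loss fitted bidirectionally vs DMSO control.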

[8] = read-out: Macrophage colony-stimulating factor (MCSF), CSF1 (gene 1435); test: BSK_hDFCGF_MCSF: BioMAP Diversity Plus: hDFCGF Assay for Macrophage colony-stimulating factor (MCSF) Biomarker Activity (AID 2283060); conditions: primary human foreskin fibroblasts; actives raise or lower the signal
Summary of the method: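 fibroblasts (human foreskin, primary), 24 h post-dose; M-CSF by ELISA; bidirectional fit, DMSO = baseline.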

[9] = BSK_hDFCGF_SRB: Viability Assessment in the BioMAP Diversity Plus: hDFCGF Assay (AID 2283061); conditions: primary human foreskin fibroblasts;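 further: cells exposed to compound for 24 h before the read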
Summary of the method: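 SRB-based viability read on primary human skin fibroblasts at 24 h: TCA fixation, 0.1% dye, 560 nm. Gain or loss of signal is fitted against the DMSO negative control.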

[10] = read-out: TIMP metallopeptidase inhibitor 1 (TIMP1), TIMP1 (gene 7076); test: BSK_hDFCGF_TIMP1: BioMAP Diversity Plus: hDFCGF Assay for TIMP metallopeptidase inhibitor 1 (TIMP1) Biomarker Activity (AID 2283062); conditions: primary human foreskin fibroblasts; actives raise or lower the signal
Summary of the method: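 Bidirectional curve fitting against DMSO baseline yielded this endpoint, based on ELISA detection of TIMP-1 in primary human foreskin fibroblasts exposed to compound for 24 h.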

[11] = read-out: Monokine induced gamma interferon (MIG), CXCL9 (gene 4283); test: BSK_hDFCGF_MIG: BioMAP Diversity Plus: hDFCGF Assay for Monokine induced gamma interferon (MIG) Biomarker Activity (AID 2283063); conditions: primary human foreskin fibroblasts; actives raise or lower the signal
Summary of the method: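 Endpoint derived by bidirectional fitting relative to DMSO; MIG quantified via ELISA in primary human foreskin fibroblasts harvested 24 h after dosing.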

[12] = read-out: Matrix Metallopeptidase 1 (MMP1), MMP1 (gene 4312); test: BSK_hDFCGF_MMP1: BioMAP Diversity Plus: hDFCGF Assay for Matrix Metallopeptidase 1 (MMP1) Biomarker Activity (AID 2283064); conditions: primary human foreskin fibroblasts; actives raise or lower the signal
Summary of the method: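 hDFCGF primary fibroblasts (human foreskin); chemical added; 24 h; MMP1 by ELISA; bidirectional fit vs DMSO.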

[13] = read-out: Vascular cell adhesion molecule 1 (VCAM1), VCAM1 (gene 7412); test: BSK_hDFCGF_VCAM1: BioMAP Diversity Plus: hDFCGF Assay for Vascular cell adhesion molecule 1 (VCAM1) Biomarker Activity (AID 2283065); conditions: primary human foreskin fibroblasts; actives raise or lower the signal;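 on AC50: VCAM-1 protein level quantified by ELISA after 24 h chemical exposure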
Summary of the method: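 Measured after 24 h chemical treatment of primary human skin fibroblasts, VCAM-1 was detected by ELISA and concentration-response analysed in both directions versus DMSO vehicle.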

[14] = read-out: Plasminogen activator inhibitor-1 (PAI1), SERPINE1 (gene 5054); test: BSK_hDFCGF_PAI1: BioMAP Diversity Plus: hDFCGF Assay for Plasminogen activator inhibitor-1 (PAI1) Biomarker Activity (AID 2283066); conditions: primary human foreskin fibroblasts; actives raise or lower the signal
Summary of the method: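 PAI-1 levels, determined by ELISA, served as the endpoint in human foreskin fibroblast cultures exposed to compound for 24 h, with DMSO as baseline.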

[15] = read-out: Intercellular Adhesion Molecule 1 (ICAM1), ICAM1 (gene 3383); test: BSK_KF3CT_ICAM1: BioMAP Diversity Plus: KF3CT Assay for Intercellular Adhesion Molecule 1 (ICAM1) Biomarker Activity (AID 2283067); conditions: primary human keratinocytes with fibroblasts; actives raise or lower the signal
Summary of the method: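 Bidirectional curve fitting against a DMSO baseline was applied to ICAM-1 ELISA signal from primary human skin co-cultures harvested 24 h after treatment, with SRB staining of parallel wells for overt cytotoxicity.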

[16] = read-out: Interleukin-1 alpha (IL1a), IL1A (gene 3552); test: BSK_KF3CT_IL1a: BioMAP Diversity Plus: KF3CT Assay for Interleukin-1 alpha (IL1a) Biomarker Activity (AID 2283070); conditions: primary human keratinocytes with fibroblasts; actives raise or lower the signal
Summary of the method: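 Chemicals were dosed onto co-cultured human keratinocytes and foreskin fibroblasts, IL-1a was quantified by ELISA at 24 h, and activity was fitted in both directions relative to DMSO controls.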

[17] = read-out: TIMP metallopeptidase inhibitor 2 (TIMP2), TIMP2 (gene 7077); test: BSK_KF3CT_TIMP2: BioMAP Diversity Plus: KF3CT Assay for TIMP metallopeptidase inhibitor 2 (TIMP2) Biomarker Activity (AID 2283071); conditions: primary human keratinocytes with fibroblasts; actives raise or lower the signal
Summary of the method: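 Keratinocyte–fibroblast co-culture, 24 h exposure; TIMP-2 ELISA, DMSO-normalised bidirectional fit. Parallel SRB (0.1%, TCA-fixed, 560 nm) total-protein staining gauges cytotoxicity.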

[18] = read-out: Transforming growth factor beta 1 (TGFb1), TGFB1 (gene 7040); test: BSK_KF3CT_TGFb1: BioMAP Diversity Plus: KF3CT Assay for Transforming growth factor beta 1 (TGFb1) Biomarker Activity (AID 2283072); conditions: primary human keratinocytes with fibroblasts; actives raise or lower the signal
Summary of the method: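 Signal changes in either direction, relative to DMSO, define activity here. TGF-b1 is read by ELISA from a human keratinocyte-fibroblast co-culture 24 h post-dose.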

[19] = read-out: Interferon-gamma inducible Protein 10 (IP10), CXCL10 (gene 3627); test: BSK_KF3CT_IP10: BioMAP Diversity Plus: KF3CT Assay for Interferon-gamma inducible Protein 10 (IP10) Biomarker Activity (AID 2283068); conditions: primary human keratinocytes with fibroblasts; actives raise or lower the signal
Summary of the method: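 In a primary skin co-culture of keratinocytes and fibroblasts, IP-10 is quantified by ELISA at 24 h after dosing. SRB staining of parallel wells monitors overt toxicity. Curves are fitted both directions against DMSO.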

[20] = BSK_KF3CT_SRB: Viability Assessment in the BioMAP Diversity Plus: KF3CT Assay (AID 2283069); conditions: primary human keratinocytes with fibroblasts;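 further: total protein by sulforhodamine B staining as a cytotoxicity measure; fitted for both signal gain and loss against DMSO baseline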
Summary of the method: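 Keratinocytes co-cultured with foreskin fibroblasts (human primary); chemical added, 24 h; fix 10% TCA, stain 0.1% SRB, A560. Bidirectional fit vs DMSO.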

Measured: AC50

O=C1NS(=O)(=O)c2ccccc21
active: [3] 0.15 µM
inactive: [1] | [2] | [3] | [4] | [5] | [6] | [7] | [8] | [9] | [10] | [11] | [12] | [13] | [14] | [15] | [16] | [17] | [18]

OCC(CO)(CBr)CBr
inactive: all assays above

CCCCCCCCCCCCOS(=O)(=O)O
active: [1] 26.3 µM | [5] 20 µM | [7] 16 µM | [8] 30.9 µM | [9] 28 µM | [10] 32 µM | [11] 27.7 µM | [12] 32.7 µM | [13] 29.3 µM | [14] 33.6 µM | [19] 33.4 µM | [16] 20 µM | [17] 29.3 µM | [18] 33.4 µM
inactive: [2] | [3] | [4] | [6] | [15]

C=CC(C)(CCC=C(C)C)OC(C)=O (stereo not given)
active: [2] 20 µM | [3] 34.6 µM | [7] 24.7 µM | [9] 36.1 µM | [14] 29.8 µM | [17] 32 µM
not listed: [20]
inactive: all other assays above

CN(CCO)S(=O)(=O)C(F)(F)C(F)(F)C(F)(F)C(F)(F)C(F)(F)C(F)(F)C(F)(F)C(F)(F)F
active: [8] 0.0414 µM
inactive: [1] | [2] | [3] | [4] | [5] | [6] | [7] | [8] | [9] | [10] | [11] | [12] | [13] | [14] | [15] | [16] | [17]
